# PubChem BioAssay (NCATS)
# Inconclusive results are not listed. A call without a number means that no potency is given here. Active and inactive are the calls of the source. The call rests on the fitted dose curve; in most records, active means well fitted cell-killing curve with a large enough effect; inconclusive means small, poorly fitted or top-dose-only effect; inactive means flat fitted curve, though single readings scatter.
# Test: Cell Viability - LYMP2-025 (AID 976);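 further: cells exposed to compound for 24 h at 37 °C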
# Conditions: LYMP2-025 lymphoblastoid cell viability; series mostly up to 92.2 µM
# Procedure, shortened: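 In qHTS format, LYMP2-025 lymphoblastoid cells in complete culture medium received compound for 24 hr; ATP-based CellTiter-Glo signal gave viability, with AC50 derived by Hill equation.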
row,Compound,Potency
1,CC=O,inactive
2,Cc1ccc(CO)cc1,inactive
3,Cc1cc([N+](=O)[O-])ccc1N,inactive
4,Clc1cc(Cl)cc(Cl)c1,inactive
5,Nc1nc2ccccc2[nH]1,inactive
6,NC(=O)c1ccccc1[N+](=O)[O-],inactive
7,COc1ccc(N)c(C)c1,inactive
8,Oc1cccc(Nc2ccccc2)c1,inactive
9,O=C(O)c1cccc(Cl)c1Cl,inactive
10,O=C(O)CNC(=O)c1ccc(CO)o1,inactive
11,Nc1cccc2c(=O)[nH][nH]c(=O)c12,inactive
12,CCOc1cccc(N)c1,inactive
13,CCC(C)(C)C(=O)O,inactive
14,ICCc1ccccc1,inactive
15,COc1ccc(OC)cc1,inactive
16,FC(F)(F)c1cccc(Cl)c1,inactive

row,Compound,Potency
1,CCNS(=O)(=O)c1ccc(C)cc1,inactive
2,CCOc1ccccc1N,inactive
3,C=CC(=O)NC(C)C,inactive
4,Cc1ccc2cccnc2c1,inactive
5,CCCCCCO,inactive
6,CC(=O)Nc1ccccc1C,inactive
7,CC(C)(c1cc(Br)c(OCC(Br)CBr)c(Br)c1)c1cc(Br)c(OCC(Br)CBr)c(Br)c1 (configuration not stated),inactive
8,COc1ccc(N=[N+]([O-])c2ccc(OC)cc2)cc1,inactive
9,CNc1ccccc1,inactive
10,Oc1c(Cl)ccc(Cl)c1Cl,inactive
11,CN(C)CCCNCCCN,inactive
12,ClC/C=C/CCl,inactive
13,O=C(Cl)c1cccc([N+](=O)[O-])c1,inactive
14,CC(=C/C=C/C(C)=C/C=C/C=C(C)/C=C/C=C(C)/C=C/C(=O)O)/C=C/C(=O)O,inactive
15,Cc1cccc(C(=O)O)c1,inactive
16,Cc1ccc2ncccc2c1,inactive
